Hits are enriched below; roughly 6.1% of the tested compounds scored in any of these assays.
Hsp90 Hop PPI – qHTS Assay for Disrupters of an Hsp90 Co-Chaperone Interaction; Hsp90 C-terminal peptide / TPR2A (Hop) interaction, human; AlphaScreen TPR2A-His6 binding biotin-Hsp90 C-terminal peptide; Potency, µM (top dose mostly 57 µM), for inactives: at the highest dose activity change, negative = inhibition; actives 0.44% (n = 71,000); active = well fitted curve in either direction with a large enough effect; inconclusive = small, poorly fitted or top-dose-only effect, or another doubt
FLuc inh – qHTS Assay for Inhibitors of Firefly Luciferase. Luciferin 4-monooxygenase (Photinus pyralis), P08659. purified firefly luciferase, luminescence, 8 min. Potency, µM (series often up to 57.1 µM), without a hit: at the top dose activity change, negative = inhibition, hits mostly inhibitors. actives 2.2% (n = 72,000). AID 411, 2009; also: nearly all actives have a fitted effect of over 40% in size
Target sequence (P08659 whole entry, looked up): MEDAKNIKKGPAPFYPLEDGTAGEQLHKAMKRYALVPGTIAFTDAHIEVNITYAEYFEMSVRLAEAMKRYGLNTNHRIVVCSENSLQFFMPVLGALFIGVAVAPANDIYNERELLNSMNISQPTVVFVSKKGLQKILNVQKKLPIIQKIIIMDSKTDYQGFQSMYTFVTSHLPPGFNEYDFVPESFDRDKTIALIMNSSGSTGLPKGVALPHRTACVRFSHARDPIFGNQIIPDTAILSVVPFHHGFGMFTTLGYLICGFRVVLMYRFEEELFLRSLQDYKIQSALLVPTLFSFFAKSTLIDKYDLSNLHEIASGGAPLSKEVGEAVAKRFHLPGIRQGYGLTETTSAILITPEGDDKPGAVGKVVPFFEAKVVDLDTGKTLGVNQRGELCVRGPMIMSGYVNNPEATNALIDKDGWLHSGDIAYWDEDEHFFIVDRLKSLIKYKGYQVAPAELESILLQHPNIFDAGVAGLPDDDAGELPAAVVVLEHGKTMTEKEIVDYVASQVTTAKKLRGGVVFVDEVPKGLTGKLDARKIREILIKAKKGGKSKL
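Substrate buffer containing 10 uM ATP (pH 7.2 imidazole, Mg2+, KCl, detergent, BSA) is dispensed, compound pinned in, then luciferase/luciferin detector mix added. After 8 min at ambient temperature, light output is measured.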
ERK AVP block – qHTS Assay for Inhibitors of the ERK Signaling Pathway using a Homogeneous Screening Assay. HEK293-V1b, vasopressin-stimulated pERK AlphaScreen. Potency, µM (highest dose often 57.5 µM), inactives show at the top dose activity, negative = inhibition, actives largely listed as inhibitors. actives 0.99% (n = 72,000). AID 995, 2007; also: nearly all actives have a fitted effect of over 55% in size
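Phosphorylated ERK1/2 detected via AlphaScreen bead proximity in lysates of V1b-expressing HEK293 cells given 25 nM vasopressin for 5 min after 30 min compound exposure (37 °C). AC50 from Hill equation; basal DMSO 0%, vasopressin 100%.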
Bst PK mod – Pyruvate Kinase; actives 1.2% (n = 51,000); purified pyruvate kinase, luminescence ATP production; ribose 5-phosphate activator present at AC10; Potency, µM; in the data active = potency below about 11 µM; inconclusive = mostly about 12 µM to 25 µM;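 the screen sought inhibitors and activators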;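 also: scaled between full activation by ribose 5 phosphate and full inhibition by luteolin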
15-hLO inh – qHTS Assay for Inhibitors of 15-hLO (15-human lipoxygenase); Polyunsaturated fatty acid lipoxygenase ALOX15 (Homo sapiens), P16050; purified 15hLO-1, xylenol orange hydroperoxide absorbance; actives 1.4% (n = 74,000); Potency, µM (doses to about 57.1 µM), for the others: at the top dose activity change, negative = inhibition, actives largely listed as inhibitors; also: nearly all actives have a fitted effect of over 55% in size
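Inhibition is scored from a chromogenic endpoint. After 15 min enzyme-compound contact, arachidonic acid (50 uM final) reacts 6 min with 40 nM 15hLO-1 at room temperature, then Fe-XO reagent is added for 30 min and absorbance ratio recorded.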
Tau fil binding – qHTS Assay for Tau Filament Binding. Potency, µM (highest dose often 57.1 µM), for inactives: at the top dose activity change, negative = inhibition. Microtubule-associated protein tau (Homo sapiens), P10636. recombinant tau filaments, thioflavin S fluorescence, 15 h; filaments grown with octadecylsulfate alongside compound. AID 596, 2007. actives 2% (n = 71,000);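 also: actives lower thioflavin S fluorescence by blocking filaments or displacing dye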
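Read-out: ThS fluorescence, 450 nm excitation/510 nm emission; lower signal marks blocked filament formation or displaced dye. Tau at 1 uM with 30 uM ODS, 10 uM ThS, 5 mM DTT, 100 mM NaCl, 10 mM HEPES pH 7.4; 15 h, 37 C.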
Active calls of the source: *; [ ] = remark or other dose. Unless noted, calls follow the shape of the dose curve; as a rule, active = well fitted curve in the direction sought with a large enough effect; inconclusive = small, poorly fitted or top-dose-only effect, or another doubt; inactive = no such curve, though single readings can be large; an effect the other way counts as inactive or inconclusive. Unless noted, % is scaled to controls: 0 for no effect and ±100 for the full control effect; potency is read from the fitted curve at half-maximal effect.

What do the screens show for `Cc1ccc(S(=O)(=O)O[C@H]2C[C@@H](C(C)(C)C)CC[C@@H]2c2ccccc2)cc1`?
Hsp90 Hop PPI: 7.3%[11 µM]; FLuc inh: -0.2%[11.4 µM]; ERK AVP block: 10.2%[11.5 µM]; 15-hLO inh: 10.0%[11.4 µM]; Tau fil binding: 5.1%[11.4 µM]

How did Cc1ccc2c(c1)c(C)c(C)n2CC(O)CN1CCOCC1 (stereo not given) do in these assays?
Hsp90 Hop PPI: -9.9%; FLuc inh: -0.3%; ERK AVP block: -22.1%; Bst PK mod: >57; 15-hLO inh: inconclusive; Tau fil binding: -28.5%

What do the screens show for `CC(=O)Nc1ccc(-c2cn3ccsc3n2)cc1`?
Hsp90 Hop PPI: -6.8%; FLuc inh: 15.8µM*; ERK AVP block: -13.9%; Bst PK mod: inconclusive; 15-hLO inh: 0.6%; Tau fil binding: 1.6%

What do the screens show for `CCOC(=O)C1=C(C)NC(SCC(=O)OC)=C(C#N)C1c1ccc(C(=O)OC)cc1` (stereo not given)?
Hsp90 Hop PPI: inconclusive; FLuc inh: 0.5%; ERK AVP block: 37.5%; Bst PK mod: >57; 15-hLO inh: 5.01µM*; Tau fil binding: -26.2%

Results for Cc1nc(-c2coc3cc(OCC(=O)O)ccc3c2=O)cs1 ?
FLuc inh: 3.98µM*; Bst PK mod: 9.65*

Results for O=C(Oc1cccc2cccnc12)c1ccc2c(c1)OCCO2 ?
Hsp90 Hop PPI: -11.0%; FLuc inh: 1.9%; ERK AVP block: -5.1%; Bst PK mod: 10.5*; 15-hLO inh: -14.4%; Tau fil binding: -14.8%

How did Cc1ccc(-c2cc(C(=O)Nc3cccnc3)c3ccccc3n2)o1 do in these assays?
Hsp90 Hop PPI: -0.8%; FLuc inh: 7.94µM*; ERK AVP block: -20.0%; 15-hLO inh: -24.2%; Tau fil binding: -19.6%

How did Clc1ccc(-n2nnnc2-c2ccccc2)cc1 do in these assays?
Hsp90 Hop PPI: 3.2%; FLuc inh: -0.1%; ERK AVP block: 14.5%; Bst PK mod: >57; 15-hLO inh: -4.0%; Tau fil binding: 6.1%

What do the screens show for `Cc1ccc(NC(=O)NC2=N/C(=C(/C#N)C(=O)N3CCCC3)c3ccccc32)cc1`?
Hsp90 Hop PPI: -11.4%; FLuc inh: -3.0%; ERK AVP block: 5.8%; Bst PK mod: inconclusive; 15-hLO inh: 2.7%; Tau fil binding: 5.01µM*

How did COc1ccccc1-c1nc(N2CCOCC2)c2ccccc2n1 do in these assays?
Hsp90 Hop PPI: -5.1%; FLuc inh: -0.5%[2.29 µM]; ERK AVP block: inconclusive; 15-hLO inh: 8.0%; Tau fil binding: -17.2%

Results for Nc1c(-c2ccc(Cl)cc2)nnn1-c1ccccc1 ?
Hsp90 Hop PPI: 2.3%; FLuc inh: 10µM*; ERK AVP block: 8.2%; 15-hLO inh: -3.8%; Tau fil binding: -2.8%

Results for COc1ccc(C(c2nnnn2Cc2ccc(F)cc2)N2CCN(c3ccc(OC)cc3)CC2)cc1 (stereo not given) ?
Hsp90 Hop PPI: inconclusive; FLuc inh: 0.1%; ERK AVP block: -22.2%; Bst PK mod: >57; 15-hLO inh: -11.0%; Tau fil binding: 10µM*

Results for Cn1cc(-c2nc3cnc(Oc4cccc(Cl)c4)nc3n(CCC#N)c2=O)c2ccccc21 ?
Hsp90 Hop PPI: 13.1%; FLuc inh: 0.8%[11.4 µM]; ERK AVP block: 45.5%; 15-hLO inh: 5.6%; Tau fil binding: 329.4%

What do the screens show for `COc1ccc(-c2ccccc2C2NC(C(=O)O)CCC2C)cc1` (stereo not given)?
ERK AVP block: 26.7%[11.5 µM]; 15-hLO inh: 7.5%[11.4 µM]

What do the screens show for `CC1(C)CC(=O)C2=C(C1)Oc1ncn(CCO)c(=N)c1C2c1ccccc1` (stereo not given)?
Hsp90 Hop PPI: -9.1%; FLuc inh: 1.4%; ERK AVP block: -15.7%; Bst PK mod: >57; 15-hLO inh: 7.9%; Tau fil binding: 14.0%

How did CCN(CC)S(=O)(=O)c1cccc(-c2nnc(C(=O)c3ccc(C(F)(F)F)cc3)o2)c1 do in these assays?
Hsp90 Hop PPI: -9.6%; FLuc inh: 0.3%; ERK AVP block: -3.3%; Bst PK mod: >57; 15-hLO inh: -8.3%; Tau fil binding: 15.8µM*

How did CCOc1ccccc1N1CSC2=C(C#N)C(c3c(OC)ccc4ccccc34)CC(=O)N2C1 (stereo not given) do in these assays?
Hsp90 Hop PPI: -4.0%[2.3 µM]; FLuc inh: inconclusive; ERK AVP block: -15.2%; 15-hLO inh: inconclusive; Tau fil binding: 25.1µM*

Results for Brc1ccc(-c2cn3cccnc3n2)cc1 ?
Hsp90 Hop PPI: 2.4%; FLuc inh: inconclusive; ERK AVP block: 10.5%; Bst PK mod: 5.93*; 15-hLO inh: -1.5%; Tau fil binding: -10.0%

How did c1cn2cc(-c3ccc4c(c3)OCO4)nc2s1 do in these assays?
Hsp90 Hop PPI: -3.5%; FLuc inh: 7.94µM*; ERK AVP block: 5.0%; Bst PK mod: 8.94*; 15-hLO inh: inconclusive; Tau fil binding: -31.8%

Results for O=C(CSc1nnc(COc2cccc3cccnc23)o1)c1ccc(F)cc1 ?
Hsp90 Hop PPI: -6.6%; FLuc inh: -1.1%; ERK AVP block: inconclusive; Bst PK mod: 10.3*; 15-hLO inh: -6.6%; Tau fil binding: 20.1%

How did Cc1cc2nnc(SC3CCOC3=O)n2c2ccccc12 (stereo not given) do in these assays?
Hsp90 Hop PPI: -4.5%; FLuc inh: -2.5%; ERK AVP block: 15.8µM*; Bst PK mod: >57; 15-hLO inh: -9.6%; Tau fil binding: 12.1%

How did COc1cccc(-c2cn3nc4c(nc3n2)CCCC4)c1 do in these assays?
Hsp90 Hop PPI: 1.5%; FLuc inh: 3.16µM*; ERK AVP block: -5.4%; Bst PK mod: 4.55*; 15-hLO inh: -7.5%; Tau fil binding: 113.5%

Results for Cc1cccc(C)c1-n1nnnc1SCSc1nnnn1-c1c(C)cccc1C ?
Hsp90 Hop PPI: -2.6%; FLuc inh: -0.8%; ERK AVP block: -1.2%; Bst PK mod: 3.45*; 15-hLO inh: -5.3%; Tau fil binding: 5.7%

How did C[C@@H](C(=O)O)c1ccc(C(=O)c2cccs2)cc1 do in these assays?
Hsp90 Hop PPI: 0.9%[26 µM]; FLuc inh: 3.0%[25.5 µM]; ERK AVP block: -0.1%[25.7 µM]; 15-hLO inh: 4.9%[25.6 µM]; Tau fil binding: 5.2%[25.6 µM]

How did O=c1c(-c2ccccc2)nc2cnc(Oc3ccccc3)nc2n1C1CC1 do in these assays?
Hsp90 Hop PPI: -1.3%; FLuc inh: 0.0%[11.4 µM]; ERK AVP block: 35.0%; 15-hLO inh: -1.1%; Tau fil binding: -22.3%

What do the screens show for `COc1ccccc1CNc1cc(-c2ccccc2C)ncn1`?
Hsp90 Hop PPI: -3.7%; FLuc inh: 1.4%[2.29 µM]; ERK AVP block: -27.9%; 15-hLO inh: 1.8%; Tau fil binding: 9.2%

How did COC(=O)NC(c1ccccc1)[C@@]1(C(=O)OC)CCCC1=O (stereo not given in full) do in these assays?
ERK AVP block: -5.8%[11.5 µM]; 15-hLO inh: 9.5%[11.4 µM]

Screening data: PubChem, National Center for Advancing Translational Sciences (NCATS)
